# According to paper PMC7862700, “An all-to-all approach to the identification of sequence-specific readers for epigenetic DNA modifications on cytosine”:
# Key:
# Experiment in all cases: DAPPL (digital affinity profiling via proximity ligation, sequencing); 10 mM Tris-HCl pH 7.5, 50 mM NaCl, 1 mM DTT, 4% glycerol, room temperature, 30 min; GST-TFs on glutathione beads, 16-mer random dsDNA library, 0.1% formaldehyde crosslink after washing; high values mean tight binding
# Details in all cases: protein: recombinant; tags: N-terminal GST; dsDNA, one strand shown
# [1] = target: T1, FLI1 (Homo sapiens, UniProt Q01543 1-452)
# T1 sequence: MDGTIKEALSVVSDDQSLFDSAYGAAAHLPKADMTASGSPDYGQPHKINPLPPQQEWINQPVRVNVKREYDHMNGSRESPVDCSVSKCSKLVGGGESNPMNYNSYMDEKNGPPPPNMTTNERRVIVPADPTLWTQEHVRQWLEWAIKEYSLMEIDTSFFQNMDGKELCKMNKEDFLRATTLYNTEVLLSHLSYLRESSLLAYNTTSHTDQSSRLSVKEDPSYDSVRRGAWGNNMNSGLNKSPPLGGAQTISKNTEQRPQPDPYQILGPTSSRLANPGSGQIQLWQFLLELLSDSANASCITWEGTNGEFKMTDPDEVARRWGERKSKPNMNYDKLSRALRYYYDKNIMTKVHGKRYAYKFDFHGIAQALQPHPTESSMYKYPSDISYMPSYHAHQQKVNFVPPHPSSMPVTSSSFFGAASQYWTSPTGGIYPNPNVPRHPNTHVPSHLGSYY
# Outline: (§1)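 Binding signal is defined as a hexamer's read frequency for one factor over its frequency for the tag-only sample. To obtain reads, GST-fused human transcription factors were expressed in yeast, captured on glutathione beads, barcoded with DNA and pooled with that sample. Pools met 200 nmole of a 16-mer random double-stranded DNA library in Tris/NaCl/DTT/glycerol buffer for 30 min at room temperature before washing, 0.1% formaldehyde crosslinking, proximity ligation (BsaI/T4 ligase, 1 h, 37 °C), PCR and Illumina NextSeq500 sequencing.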
# [2] = target: T2, ELK1 (Homo sapiens, UniProt P19419 1-428)
# T2 sequence: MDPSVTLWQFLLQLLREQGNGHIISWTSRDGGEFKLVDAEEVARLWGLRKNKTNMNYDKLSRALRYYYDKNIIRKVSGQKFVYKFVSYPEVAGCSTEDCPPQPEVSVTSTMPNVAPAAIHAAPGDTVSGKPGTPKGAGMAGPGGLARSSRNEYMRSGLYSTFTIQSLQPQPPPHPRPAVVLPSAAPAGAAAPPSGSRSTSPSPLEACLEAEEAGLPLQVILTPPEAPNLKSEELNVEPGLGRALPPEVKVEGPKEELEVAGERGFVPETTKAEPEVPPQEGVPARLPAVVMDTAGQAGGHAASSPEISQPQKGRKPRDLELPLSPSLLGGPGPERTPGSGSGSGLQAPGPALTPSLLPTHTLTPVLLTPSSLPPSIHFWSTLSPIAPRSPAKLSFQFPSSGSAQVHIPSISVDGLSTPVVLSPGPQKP
# Outline: as §1
# [3] = target: T3, GABPA (Homo sapiens, UniProt Q06546 1-454)
# T3 sequence: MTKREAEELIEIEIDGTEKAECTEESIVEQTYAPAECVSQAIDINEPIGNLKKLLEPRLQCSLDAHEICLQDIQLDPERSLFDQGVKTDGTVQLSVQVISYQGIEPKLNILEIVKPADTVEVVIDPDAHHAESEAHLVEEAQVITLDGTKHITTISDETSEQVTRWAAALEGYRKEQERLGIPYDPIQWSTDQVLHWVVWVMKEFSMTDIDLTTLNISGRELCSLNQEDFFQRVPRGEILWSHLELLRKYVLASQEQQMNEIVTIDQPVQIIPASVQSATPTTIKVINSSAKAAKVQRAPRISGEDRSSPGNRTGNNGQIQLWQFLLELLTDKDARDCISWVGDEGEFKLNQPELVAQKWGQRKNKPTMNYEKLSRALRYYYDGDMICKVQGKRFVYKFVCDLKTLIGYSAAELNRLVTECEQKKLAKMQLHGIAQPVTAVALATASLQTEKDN
# Outline: as §1
# [4] = target: T4, ERG (Homo sapiens, UniProt P11308 1-479)
# T4 sequence: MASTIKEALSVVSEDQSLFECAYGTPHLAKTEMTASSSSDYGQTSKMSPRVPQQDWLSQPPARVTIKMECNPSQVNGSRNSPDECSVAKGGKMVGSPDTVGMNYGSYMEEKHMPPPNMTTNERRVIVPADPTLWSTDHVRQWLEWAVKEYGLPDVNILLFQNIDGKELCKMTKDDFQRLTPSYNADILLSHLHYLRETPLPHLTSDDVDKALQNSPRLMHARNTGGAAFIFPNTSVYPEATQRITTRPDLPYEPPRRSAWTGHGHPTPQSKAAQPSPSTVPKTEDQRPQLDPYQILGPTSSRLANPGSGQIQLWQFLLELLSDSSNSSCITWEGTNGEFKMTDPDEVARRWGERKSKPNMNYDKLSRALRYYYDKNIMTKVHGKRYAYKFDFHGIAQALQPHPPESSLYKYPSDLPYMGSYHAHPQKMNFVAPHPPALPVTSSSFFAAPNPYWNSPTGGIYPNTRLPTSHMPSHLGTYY
# Outline: as §1
# [5] = target: ELF1 (Homo sapiens, UniProt P32519 1-619)
# Outline: as §1
# [6] = target: T5, EHF (Homo sapiens, UniProt Q9NZC4 1-300)
# T5 sequence: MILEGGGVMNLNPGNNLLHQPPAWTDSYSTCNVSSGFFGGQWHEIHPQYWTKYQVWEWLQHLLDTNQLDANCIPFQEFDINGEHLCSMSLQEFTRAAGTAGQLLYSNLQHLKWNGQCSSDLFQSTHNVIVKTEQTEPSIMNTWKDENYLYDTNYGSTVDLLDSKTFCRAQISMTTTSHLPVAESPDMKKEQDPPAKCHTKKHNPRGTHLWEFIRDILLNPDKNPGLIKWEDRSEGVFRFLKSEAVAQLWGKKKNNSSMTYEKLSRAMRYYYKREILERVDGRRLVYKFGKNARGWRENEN
# Outline: as §1
# [7] = target: SPI1 (Homo sapiens, UniProt P17947 1-270)
# Outline: as §1
# [8] = target: SPIB (Homo sapiens, UniProt Q01892 1-262)
# Outline: as §1
# [9] = target: T6, ELK3 (Homo sapiens, UniProt P41970 1-407)
# T6 sequence: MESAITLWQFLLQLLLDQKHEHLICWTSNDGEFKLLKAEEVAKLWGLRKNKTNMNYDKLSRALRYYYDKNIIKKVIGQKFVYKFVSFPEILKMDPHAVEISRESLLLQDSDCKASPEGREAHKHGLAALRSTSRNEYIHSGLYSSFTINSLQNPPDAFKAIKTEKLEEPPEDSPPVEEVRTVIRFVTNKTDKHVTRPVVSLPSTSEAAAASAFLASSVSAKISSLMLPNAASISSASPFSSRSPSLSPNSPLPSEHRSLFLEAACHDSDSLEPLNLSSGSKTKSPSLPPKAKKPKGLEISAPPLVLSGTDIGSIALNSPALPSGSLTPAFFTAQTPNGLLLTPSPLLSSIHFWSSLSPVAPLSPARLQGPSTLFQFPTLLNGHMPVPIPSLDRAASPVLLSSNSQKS
# Outline: as §1
# Chain of ELF1 (P32519 whole entry): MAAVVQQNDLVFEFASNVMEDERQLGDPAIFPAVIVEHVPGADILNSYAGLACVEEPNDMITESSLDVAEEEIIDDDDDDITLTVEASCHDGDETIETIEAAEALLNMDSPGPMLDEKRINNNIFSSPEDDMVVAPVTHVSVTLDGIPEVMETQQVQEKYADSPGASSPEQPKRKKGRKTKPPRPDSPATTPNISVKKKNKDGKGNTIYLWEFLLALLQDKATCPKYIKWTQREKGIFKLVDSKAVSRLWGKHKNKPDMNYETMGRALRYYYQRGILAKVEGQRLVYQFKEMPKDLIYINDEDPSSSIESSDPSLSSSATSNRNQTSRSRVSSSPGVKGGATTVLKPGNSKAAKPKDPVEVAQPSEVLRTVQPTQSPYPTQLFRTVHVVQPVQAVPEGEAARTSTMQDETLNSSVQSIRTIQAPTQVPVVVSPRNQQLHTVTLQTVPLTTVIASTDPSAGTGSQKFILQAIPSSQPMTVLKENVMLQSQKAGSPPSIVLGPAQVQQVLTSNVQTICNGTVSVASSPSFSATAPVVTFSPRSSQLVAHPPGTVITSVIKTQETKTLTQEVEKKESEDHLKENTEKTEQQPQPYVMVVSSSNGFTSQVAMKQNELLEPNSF
# Chain of SPIB (Q01892 whole entry): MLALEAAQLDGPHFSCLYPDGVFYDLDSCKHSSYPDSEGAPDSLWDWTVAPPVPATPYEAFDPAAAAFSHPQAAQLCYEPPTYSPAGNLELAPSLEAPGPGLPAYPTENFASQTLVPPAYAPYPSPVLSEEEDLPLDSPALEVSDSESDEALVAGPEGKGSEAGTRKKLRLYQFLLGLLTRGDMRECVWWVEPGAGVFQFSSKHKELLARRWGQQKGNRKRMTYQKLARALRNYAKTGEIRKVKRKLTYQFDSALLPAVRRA
sequence,measurement,setting,value
CTCTGT,binding signal,[1],"1.5 fold enrichment (6-mer frequency, TF over GST control)"
same,binding signal,[2],"1.39 fold enrichment (6-mer frequency, TF over GST control)"
same,binding signal,[3],"1.33 fold enrichment (6-mer frequency, TF over GST control)"
same,binding signal,[4],"1.29 fold enrichment (6-mer frequency, TF over GST control)"
same,binding signal,[5],"1.5 fold enrichment (6-mer frequency, TF over GST control)"
same,binding signal,[6],"1.44 fold enrichment (6-mer frequency, TF over GST control)"
same,binding signal,[7],"1.34 fold enrichment (6-mer frequency, TF over GST control)"
same,binding signal,[8],"1.36 fold enrichment (6-mer frequency, TF over GST control)"
same,binding signal,[9],"1.19 fold enrichment (6-mer frequency, TF over GST control)"
